Compounds without any hit were thinned out: in the full panel of roughly 83,000, 20% have a hit.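 Note: values are percent growth. 100 is the growth of untreated cells, values between 100 and 0 indicate rising inhibition; between -100 and 0 indicates cell death.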 Values without a mark were called inactive. Active and inactive are the calls of the source.
System: A498 renal
Assay: NCI-60 one-dose screen, 48 h (100 = growth as untreated, 0 = no growth, -100 = all killed)
Details: 10 µM unless noted
Procedure: Growth inhibition of the A498 human tumor cell line is measured as a screen for anti-cancer activity. Cells are grown in 96 well plates and exposed to the test compound for 48 hours. Compounds are tested at a single concentration, which is 10^-5 M for most compounds. The reported endpoint is percent growth (GI% or GIPRCNT), where numbers from 0 - 100% represent growth inhibition, and numbers from -100% - 0 represent cell death. For example, a value of 40 represents 60% growth inhibition. A value of 0 means no net growth occurred over the course of the experiment. A value of -40 indicates 40% of cells at the beginning of the experiment died by the end of the experiment. A value of -100 means all cells are dead at the end of the experiment.
NCI-60 Human Tumor Cell Lines Screen was performed using the standard one-dose NCI protocol, which is described in more detail at https://dtp.cancer.gov/discovery_development/nci-60/default.htm.
Compounds with GIPRCNT values below 10 were considered active. Activity score was based on GIPRCNT using the following formula: […]
Score is 0 for GIPRCNT values of 100 or above, 50 for GIPRCNT values of 0, and 100 for GIPRCNT values of -100.

Structure (SMILES)	growth
COc1ccc(C2CC(=O)Nc3c2c(C)nn3-c2nc3ccccc3[nH]2)cc1 (stereo not given)	41.6%
CSc1nc(NCCCNc2ccnc3cc(Cl)ccc23)cc(-c2ccccc2)n1	40.2%
Cc1ccc(N)cc1F	98.2%
COc1ccc(-n2c(C)nc3c(c(C)nn3-c3ccccc3)c2=O)cc1	-27.8% (active)
COC1/C=C\OC2(C)Oc3c(C)c(O)c4c(O)c(c(CN(C)CCO)c(O)c4c3C2=O)NC(=O)/C(C)=C\C=C/C(C)C(O)C(C)C(O)C(C)C(OC(C)=O)C1C (stereo not given)	115%
O=C1Nc2ccccc2/C1=C/C(=N/c1nnc(-c2ccc(Cl)cc2)s1)c1ccccc1	104%
C=C1CCC2C3(C)COC(c4ccccc4Br)OC3CCC2(C)C1C/C=C1/C(=O)OCC1OC(C)=O (stereo not given)	42.8%
CCN(CC)Cc1cc(Nc2c3ccccc3nc3cc(Cl)ccc23)ccc1O	-61.4% (active)
COc1ccc(/C=C/C(=O)c2c(O)c(C)c(O)c3c2OC2=CC(O)=C(C(C)=O)C(=O)[C@]23C)cc1	-56.2% (active)
CCN(CC)c1ccc(/C=C/C2=[N+](C)c3ccccc3C2(C)C)cc1	50.7%
CC(C)(C)n1cc(-c2ccnc(NCCCNS(=O)(=O)c3cccc4ccccc34)c2)c(-c2cccc(O)c2)n1	48%
CCCNc1nc(SC)nc(-c2cccc(N)c2)c1C#N	72.4%
COc1ccc(Cl)cc1Nc1nc(C(F)(F)F)ccc1C(=O)N/N=C/c1cccnc1	40.8%
Cn1cc(-c2ccc(-c3cn(C)c4ncccc34)[nH]2)c2cccnc21	83.3%
COc1cc(/C=N/N(C)C)ccc1O	75.7%
O=c1[nH]c(-c2ccccn2)nc2sc3c(c12)CCCCC3	59.4%
O=C(CN1CCN(c2cc3c(cc2F)c(=O)c(C(=O)O)cn3C2CC2)CC1)Nc1nc(-c2ccccc2)cs1	65.2%
COc1cccc(/C=C2/C(=O)N(Cc3ccco3)SC2=S)c1OC	102%
CNCCCn1c2c(c3ccc([N+](=O)[O-])cc3c1=O)C(=O)c1cc(OC)cnc1-2	-97% (active)
Nc1nc2c(c3ncccc13)C(c1ccc(Cl)c(Cl)c1)Cc1ncccc1-2 (stereo not given)	-13.5% (active)

Structure (SMILES)	growth
O=C(/C=C/c1ccc(Cl)cc1)/C=C/c1cc2ccccc2[nH]c1=O	94.7%
COc1ccc(/C=C2\N=C3SC=C(N)N3C2=O)cc1	5.67% (active)
O=C1/C(=C/c2ccc(Cl)c(Cl)c2)CN(C(=O)CCN2CCC(=NO)CC2)C/C1=C\c1ccc(Cl)c(Cl)c1	-92% (active)
NC(=S)N/N=C/c1ccc(OCc2ccccc2)cc1	71.5%
O=C1C=CC(Nc2ccccc2[N+](=O)[O-])C1Nc1ccccc1[N+](=O)[O-] (stereo not given)	96.8%
COc1ccc(CN(c2ccc(C)cc2)C2OC(=O)c3ccccc32)cc1OC (stereo not given)	79.4%
CC(=O)CC(C)(C)c1ccc(Cl)cc1	108%
CCCCCCCCCCCCCCCC(=O)OCC1OC(n2cnc3c(=S)nc(N)[nH]c32)C(OC(=O)CCCCCCCCCCCCCCC)C1OC(=O)CCCCCCCCCCCCCCC (stereo not given)	116%
Nc1c(C(=O)Nc2ccccc2)sc2nc3c(cc12)CN(CCc1ccccc1)CC3	91.3%
O=C1/C(=C/c2ccc(Cl)cc2Cl)CN(S(=O)(=O)c2ccccc2)C/C1=C\c1ccc(Cl)cc1Cl	76.4%
COc1ccc2nc3cc(Cl)ccc3c(N3CCN(c4ccnc(N5CCOCC5)n4)CC3)c2c1	60.6%
O=C1C(Cl)=C(Cl)C(=O)c2c1nc1n2CCCC1	76.2%
NC(N)=Nc1ccc(S(=O)(=O)O)cc1	97.8%
CC/C=C\C[C@H](O)C/C=C1/C(=O)C=C[C@@H]1C/C=C\CCCC(=O)OC(C)C	77.7%
CC(C)CC(CC1=CCC2CC1C2(C)C)C1=C(O)C(C)(C)C(=O)C(C)(C)C1=O (stereo not given)	-17.9% (active)
COc1ccc(CN2C(=O)/C(=C\c3cc(OC)c(OC)c(OC)c3)c3cc(OC)ccc32)cc1	38.6%
O=C(CO[N+](=O)[O-])Nc1ccc(C(=O)/C=C/c2ccc3c(c2)OCO3)cc1	107%
CCOC(=O)c1nc(Nc2cc(C)[nH]n2)c2ccccc2n1	62.4%
Nc1c(C(=O)Nc2ccccc2Cl)sc2nc3c(cc12)CCCCCC3	50.1%
CC(=O)C1=C(O)C=C2Oc3c(C(=O)/C=C/c4ccccc4)c(O)c(C)c(O)c3[C@]2(C)C1=O	14.3%

Source: PubChem BioAssay (NCI)
